Assay results published in ChEMBL document CHEMBL3988442, “University of Dundee, Small-Polar-MMV Screening Library” (2021).
For some assays here: Measured potencies and affinities stand elsewhere.

Legend:
Parameters in all cases: scale not given: direction of the effect not stated beside the values
[1] = target: Protein translocase subunit SecA (Escherichia coli (strain K12)) (UniProt P10408); experiment: Assay to Identify E. coli SecA ATPase Inhibitors; assay type: functional; conditions: 30 µM
Chain of Protein translocase subunit SecA (Escherichia coli (strain K12)) (P10408 whole entry): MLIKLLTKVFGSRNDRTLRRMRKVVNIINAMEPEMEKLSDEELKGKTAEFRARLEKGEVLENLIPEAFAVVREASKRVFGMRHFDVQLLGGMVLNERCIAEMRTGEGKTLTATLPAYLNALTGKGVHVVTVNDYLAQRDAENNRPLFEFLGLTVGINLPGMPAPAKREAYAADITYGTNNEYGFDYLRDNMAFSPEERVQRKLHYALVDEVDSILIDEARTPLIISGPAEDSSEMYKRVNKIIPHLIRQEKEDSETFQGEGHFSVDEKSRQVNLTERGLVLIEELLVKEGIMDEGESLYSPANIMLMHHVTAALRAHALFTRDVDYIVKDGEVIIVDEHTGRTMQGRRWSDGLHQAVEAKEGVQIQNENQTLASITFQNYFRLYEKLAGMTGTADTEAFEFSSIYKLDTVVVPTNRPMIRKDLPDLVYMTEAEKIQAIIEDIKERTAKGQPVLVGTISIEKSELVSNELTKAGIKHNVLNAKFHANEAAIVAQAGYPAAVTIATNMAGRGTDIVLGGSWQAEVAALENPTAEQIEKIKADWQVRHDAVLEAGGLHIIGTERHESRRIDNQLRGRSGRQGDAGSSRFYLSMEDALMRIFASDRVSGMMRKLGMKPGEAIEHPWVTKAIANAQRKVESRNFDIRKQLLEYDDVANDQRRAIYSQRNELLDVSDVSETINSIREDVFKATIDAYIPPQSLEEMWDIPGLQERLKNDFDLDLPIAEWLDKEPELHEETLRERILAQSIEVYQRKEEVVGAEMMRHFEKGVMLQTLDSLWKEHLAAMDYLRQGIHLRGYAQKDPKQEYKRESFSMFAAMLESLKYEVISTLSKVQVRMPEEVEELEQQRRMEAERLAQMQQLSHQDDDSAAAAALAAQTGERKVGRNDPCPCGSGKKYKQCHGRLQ

[2] = target: T1, Ubiquitin-activating enzyme e1, putative (Leishmania donovani (strain BPK282A1)) (UniProt E9BSI1); experiment: Leishmania donovani Ubiquitin Activating Enzyme (LdE1); assay type: functional; conditions: 30 µM
T1 sequence (whole entry): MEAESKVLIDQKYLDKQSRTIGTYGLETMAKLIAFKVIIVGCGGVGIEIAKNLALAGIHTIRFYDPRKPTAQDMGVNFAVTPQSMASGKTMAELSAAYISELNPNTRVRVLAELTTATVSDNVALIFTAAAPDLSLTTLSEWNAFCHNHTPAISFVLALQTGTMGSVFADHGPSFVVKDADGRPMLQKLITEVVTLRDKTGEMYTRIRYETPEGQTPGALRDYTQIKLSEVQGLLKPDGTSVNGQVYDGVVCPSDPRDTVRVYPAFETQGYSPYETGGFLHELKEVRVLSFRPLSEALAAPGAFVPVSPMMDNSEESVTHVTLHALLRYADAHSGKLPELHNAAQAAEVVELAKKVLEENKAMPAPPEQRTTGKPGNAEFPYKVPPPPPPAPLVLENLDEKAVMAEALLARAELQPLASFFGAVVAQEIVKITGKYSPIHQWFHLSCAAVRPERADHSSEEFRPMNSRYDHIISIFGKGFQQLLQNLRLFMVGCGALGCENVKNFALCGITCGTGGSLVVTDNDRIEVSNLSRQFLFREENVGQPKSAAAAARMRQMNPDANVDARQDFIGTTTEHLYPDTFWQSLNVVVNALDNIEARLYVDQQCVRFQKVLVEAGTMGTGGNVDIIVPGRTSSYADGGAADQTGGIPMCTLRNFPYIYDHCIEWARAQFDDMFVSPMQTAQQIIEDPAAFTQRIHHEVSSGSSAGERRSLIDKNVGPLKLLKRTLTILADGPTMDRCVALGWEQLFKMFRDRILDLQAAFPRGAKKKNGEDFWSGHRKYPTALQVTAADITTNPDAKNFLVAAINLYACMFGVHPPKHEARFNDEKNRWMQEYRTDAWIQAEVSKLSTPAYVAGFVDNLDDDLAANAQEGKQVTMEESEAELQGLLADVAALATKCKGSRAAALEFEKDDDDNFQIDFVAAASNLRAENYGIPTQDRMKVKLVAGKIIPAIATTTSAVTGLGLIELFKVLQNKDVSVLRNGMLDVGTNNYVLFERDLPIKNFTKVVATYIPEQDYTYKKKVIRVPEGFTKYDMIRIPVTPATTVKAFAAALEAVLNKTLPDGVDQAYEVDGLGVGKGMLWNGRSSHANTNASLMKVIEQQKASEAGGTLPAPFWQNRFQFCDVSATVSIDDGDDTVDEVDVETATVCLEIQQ

[3] = target: AMP-activated protein kinase, AMPK (Homo sapiens) (UniProt P54646+O43741+P54619+Q9UGJ0+Q9Y478+Q13131+Q9UGI9); experiment: AMP-dependent Kinase enzyme assay. An in vitro enzyme assay that detects ADP turnover that is directly proportional to AMPK activity. This uses naive AMPK that is activated during the assay with MK-8722; assay type: functional; conditions: 30 µM
[4] = target: Sialic acid-binding Ig-like lectin 9 (Homo sapiens) (UniProt Q9Y336); experiment: Hs-Siglec9 ALPHAscreen SOP 20170721; conditions: 10 µM
Chain of Sialic acid-binding Ig-like lectin 9 (Homo sapiens) (Q9Y336 whole entry): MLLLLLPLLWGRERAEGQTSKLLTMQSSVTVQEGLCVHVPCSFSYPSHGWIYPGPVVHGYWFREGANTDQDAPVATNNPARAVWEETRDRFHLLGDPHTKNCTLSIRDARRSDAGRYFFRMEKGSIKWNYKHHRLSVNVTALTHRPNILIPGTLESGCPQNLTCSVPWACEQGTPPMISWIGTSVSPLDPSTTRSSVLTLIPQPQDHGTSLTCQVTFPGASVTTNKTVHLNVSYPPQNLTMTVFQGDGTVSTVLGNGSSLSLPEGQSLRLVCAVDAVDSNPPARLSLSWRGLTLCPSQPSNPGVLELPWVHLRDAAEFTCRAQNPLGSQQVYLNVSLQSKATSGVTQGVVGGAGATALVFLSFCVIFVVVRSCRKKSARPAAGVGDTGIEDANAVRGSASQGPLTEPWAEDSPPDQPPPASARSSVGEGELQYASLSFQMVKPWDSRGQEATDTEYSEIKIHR

Trypanosoma cruzi = experiment: Trypanosoma cruzi phosphomannomutase and mannose-1-phosphate guanylyltransferase assay; assay type: functional; conditions: 10 µM
[5] = target: T2, Arginase-2, mitochondrial (Homo sapiens) (UniProt P78540); experiment: in vitro enzyme assay to detect the production of urea directly proportional to the activity of Arginase II; assay type: functional; conditions: 33.3 µM; note: in the data most compounds retested in dose-response had high values
T2 sequence (whole entry): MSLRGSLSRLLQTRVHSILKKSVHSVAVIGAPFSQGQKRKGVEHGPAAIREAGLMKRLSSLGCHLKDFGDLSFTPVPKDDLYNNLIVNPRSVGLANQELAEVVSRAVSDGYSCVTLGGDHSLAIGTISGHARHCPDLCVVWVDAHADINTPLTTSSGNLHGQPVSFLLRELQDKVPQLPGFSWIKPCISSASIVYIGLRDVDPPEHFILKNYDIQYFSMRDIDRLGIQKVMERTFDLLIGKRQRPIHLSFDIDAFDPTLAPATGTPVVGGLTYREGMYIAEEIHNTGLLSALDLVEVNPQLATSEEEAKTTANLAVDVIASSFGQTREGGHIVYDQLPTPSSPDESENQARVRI

[6] = target: T3, Proteasome subunit beta (Trypanosoma cruzi) (UniProt O96673); experiment: Trypanosoma cruzi proteasome chymotrypsin-like activity (TcProtChymo) assay.; note: in the data most compounds retested in dose-response had high values; assay type: functional; conditions: 9.37 µM
T3 sequence (whole entry): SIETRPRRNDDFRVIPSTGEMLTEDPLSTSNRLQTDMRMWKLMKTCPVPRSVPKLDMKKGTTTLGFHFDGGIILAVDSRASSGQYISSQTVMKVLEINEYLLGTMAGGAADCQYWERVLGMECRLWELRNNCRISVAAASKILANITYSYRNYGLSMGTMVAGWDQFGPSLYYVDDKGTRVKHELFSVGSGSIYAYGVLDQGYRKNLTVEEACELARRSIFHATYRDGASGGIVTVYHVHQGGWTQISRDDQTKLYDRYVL

Homo sapiens = species: Homo sapiens; experiment: To identify inhibition of the IFN signalling (Jak-Stat) pathway via expression of an eGFP reporter gene under the control of an IFN-stimulated response element (ISRE) containing MxA promoter.; assay type: functional; conditions: 30 µM
[7] = target: T4, Tyrosyl-tRNA synthetase, putative (Trypanosoma cruzi (strain CL Brener)) (UniProt Q4DSP6); experiment: Trypanosoma cruzi tyrosyl tRNA synthetase (TcYRS) _High Tyrosine SOP; assay type: functional; conditions: 30 µM; note: in the data most compounds retested in dose-response had high values
T4 sequence (whole entry): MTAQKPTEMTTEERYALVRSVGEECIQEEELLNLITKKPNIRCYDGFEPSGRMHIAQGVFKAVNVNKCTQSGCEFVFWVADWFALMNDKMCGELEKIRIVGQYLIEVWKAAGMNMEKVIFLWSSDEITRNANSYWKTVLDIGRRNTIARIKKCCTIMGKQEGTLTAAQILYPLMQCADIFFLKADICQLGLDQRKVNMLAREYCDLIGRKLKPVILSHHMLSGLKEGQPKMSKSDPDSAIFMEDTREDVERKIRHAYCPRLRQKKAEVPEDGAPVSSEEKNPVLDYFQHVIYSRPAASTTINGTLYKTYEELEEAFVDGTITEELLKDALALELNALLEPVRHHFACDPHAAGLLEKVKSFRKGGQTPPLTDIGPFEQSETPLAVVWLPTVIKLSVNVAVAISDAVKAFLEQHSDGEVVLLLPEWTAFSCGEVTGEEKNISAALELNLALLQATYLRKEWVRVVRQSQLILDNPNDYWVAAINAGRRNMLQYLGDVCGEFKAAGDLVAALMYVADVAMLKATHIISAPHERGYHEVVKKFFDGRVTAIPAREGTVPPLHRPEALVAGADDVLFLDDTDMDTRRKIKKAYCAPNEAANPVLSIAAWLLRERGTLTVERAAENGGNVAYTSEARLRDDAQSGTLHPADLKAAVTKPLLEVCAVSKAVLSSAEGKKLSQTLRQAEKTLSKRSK

[8] = target: T4, Tyrosyl-tRNA synthetase, putative (Trypanosoma cruzi (strain CL Brener)); experiment: Trypanosoma cruzi tyrosyl tRNA synthetase (TcYRS) SOP; assay type: functional; conditions: 30 µM
[9] = target: Chromo domain-containing protein 1 (Saccharomyces cerevisiae (strain ATCC 204508 / S288c) (Baker's yeast)) (UniProt P32657); experiment: ScCHD-1 Enzyme Inhibition Assay; assay type: functional; conditions: 30 µM; note: in the data most compounds retested in dose-response had high values
Chain of Chromo domain-containing protein 1 (Saccharomyces cerevisiae (strain ATCC 204508 / S288c) (Baker's yeast)) (P32657 whole entry, the tested form may be a part): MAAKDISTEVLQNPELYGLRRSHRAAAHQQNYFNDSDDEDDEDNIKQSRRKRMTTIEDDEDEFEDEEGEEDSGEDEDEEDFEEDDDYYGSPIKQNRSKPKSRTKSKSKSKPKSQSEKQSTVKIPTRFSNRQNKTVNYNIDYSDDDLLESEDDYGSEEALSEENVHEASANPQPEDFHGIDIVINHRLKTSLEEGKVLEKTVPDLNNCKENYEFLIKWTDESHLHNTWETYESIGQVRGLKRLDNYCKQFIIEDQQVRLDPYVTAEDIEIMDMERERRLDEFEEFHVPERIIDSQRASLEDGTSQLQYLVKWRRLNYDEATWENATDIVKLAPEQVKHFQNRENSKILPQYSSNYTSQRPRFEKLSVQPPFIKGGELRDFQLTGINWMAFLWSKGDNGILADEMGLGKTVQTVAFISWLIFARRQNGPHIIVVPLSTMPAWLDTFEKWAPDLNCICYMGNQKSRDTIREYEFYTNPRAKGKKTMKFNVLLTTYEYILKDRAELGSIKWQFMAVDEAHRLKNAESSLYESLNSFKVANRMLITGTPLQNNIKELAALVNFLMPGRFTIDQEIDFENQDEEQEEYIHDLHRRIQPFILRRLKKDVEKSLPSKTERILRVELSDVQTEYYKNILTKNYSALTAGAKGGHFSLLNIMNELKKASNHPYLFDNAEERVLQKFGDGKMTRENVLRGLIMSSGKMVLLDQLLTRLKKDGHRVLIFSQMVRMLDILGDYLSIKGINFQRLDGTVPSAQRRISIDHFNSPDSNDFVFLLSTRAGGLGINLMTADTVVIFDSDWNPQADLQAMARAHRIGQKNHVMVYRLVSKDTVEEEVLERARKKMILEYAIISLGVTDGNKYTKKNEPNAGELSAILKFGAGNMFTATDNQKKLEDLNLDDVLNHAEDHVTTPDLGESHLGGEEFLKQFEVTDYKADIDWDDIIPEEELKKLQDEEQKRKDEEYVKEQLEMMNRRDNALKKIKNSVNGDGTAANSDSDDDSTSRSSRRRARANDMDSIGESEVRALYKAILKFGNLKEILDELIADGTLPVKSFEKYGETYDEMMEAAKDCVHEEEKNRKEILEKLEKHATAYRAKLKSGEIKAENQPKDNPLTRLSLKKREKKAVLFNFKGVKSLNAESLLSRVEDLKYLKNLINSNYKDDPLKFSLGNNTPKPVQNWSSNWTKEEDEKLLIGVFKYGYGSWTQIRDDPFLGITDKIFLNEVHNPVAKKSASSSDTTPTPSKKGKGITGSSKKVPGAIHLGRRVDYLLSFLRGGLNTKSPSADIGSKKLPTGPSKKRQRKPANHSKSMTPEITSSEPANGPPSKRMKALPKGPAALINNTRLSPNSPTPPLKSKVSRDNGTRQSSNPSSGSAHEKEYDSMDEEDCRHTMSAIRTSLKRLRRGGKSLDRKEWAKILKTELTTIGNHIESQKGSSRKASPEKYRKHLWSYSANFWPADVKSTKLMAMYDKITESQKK

| SMILES | Percent Effect [1] [%] | Percent Effect [2] [%] | Percent Effect [3] [%] | Percent Effect [4] [%] | Percent Effect (Trypanosoma cruzi) [%] | Percent Effect [5] [%] | Percent Effect [6] [%] | Percent Effect (Homo sapiens) [%] | Percent Effect [7] [%] | Percent Effect [8] [%] | Percent Effect [9] [%] |
| --- | --- | --- | --- | --- | --- | --- | --- | --- | --- | --- | --- |
| CCn1c(C(=O)N2CCN(C(=O)COC)CC2)cc2ccccc21 | -10.4 | 13 | -4.96 | 23.8 | 11.4 | 2.49 | -0.169 | 10.3 | 7.77 | 21.9 | -12.3 |
| COCCNC(=O)[C@H]1CN(c2nnc(C)s2)C[C@H]2OCC[C@@H]12 | -2.67 | 0 | 13.1 | 0.154 | -0.394 | -0.233 | 3.79 | 6.49 | 1.06 | 1.28 | 2.36 |
| CN(Cc1ccco1)C[C@H]1OC[C@@H]2CCN(Cc3cccnc3)C[C@@H]21 | -2.62 | 10.7 | 0.611 | -1.35 | 0.772 | -51.1 | 8.55 | 1.18 | 0 | 10 | -2.25 |
| CC1CN(C)c2ccccc2CN1C(=O)CSc1ccncc1 (configuration not stated) | -1.53 | 11 | 2.54 | 1.63 | 0.783 | 2.73 | 2.48 | 17.3 | 6.45 | 7.5 | -6.19 |
| COc1ccc(OCC(=O)NC(C)c2ccc(F)cc2)c(C(=O)O)c1 (configuration not stated) | -5.45 | 5.41 | 1.14 | 2.91 | 2.05 | 5.21 | 0.944 | -0.568 | 4.3 | 13.6 | -5.02 |
| CCc1cnc2c(c1NCc1cccc(OC)c1)c(=O)n(C)c(=O)n2C | -0.146 | 23.4 | -3.97 | -14.3 | 0.0986 | -4.52 | 5.74 | 19.2 | 3.17 | 14.1 | -8.85 |
| CC1=N[C@@]2(CC[C@@H]3CN(CC(=O)N(C)C)C[C@@H]32)C(=O)N1CC(C)C | 3.62 | 12 | 42.2 | 1.63 | -8.25 | -20.6 | 9.43 | 24.2 | 1.06 | 0 | -8.72 |
| COc1ccc(N2CCC(C(=O)/N=c3/[nH]ccs3)CC2)nn1 | -5.79 | 1.33 | 5.74 | 6.32 | 0.589 | -13.9 | 11.3 | 44.8 | 5.29 | 12.8 | -12.7 |
| CCCN1CC(C(=O)Nc2ccccn2)CC1=O (configuration not stated) | 0.0255 | 0 | -0.466 | 5.93 | 4.83 | 12.4 | 9.31 | 15.4 | 2.65 | 7.32 | -4.7 |
| O=C(NCc1nncn1-c1ccccc1)C1CC(=O)N(CC2CC2)C1 (configuration not stated) | -6.4 | 5.41 | -8.14 | 7.22 | -3.3 | 24.4 | -0.901 | 8.14 | 3.45 | 3.7 | -2.19 |
| CN(C(=O)NCc1ccncc1)C1CCN(c2ccccc2)C1=O (configuration not stated) | -4.85 | 13.2 | -3.87 | 3.74 | 6.58 | -3.06 | 10 | 5.78 | 6.37 | 12.2 | -10.8 |
| O=C(NC1CC1)[C@H]1CC[C@@H]2[C@@H](CCN2c2ncc(F)cn2)O1 | -3.27 | 2.6 | 0.23 | 1.05 | -0.688 | -2.76 | 4.16 | 11 | 3.23 | 1.24 | 134 |
| COc1ccc2c(c1)CCCN2Cc1nc2c(cnn2C)c(=O)[nH]1 | -3.64 | 20.2 | -9.32 | -0.208 | -2.36 | 2.28 | 3.52 | 3.6 | 9.36 | 16.5 | -5.55 |
| O=C(NCc1cn2c(n1)CN(CC1CCOCC1)CC2)C1CCC1 | -8.08 | -2.7 | 4.27 | 1.46 | -2.73 | -1.25 | 12.9 | 5.25 | 2.97 | 1.22 | -0.655 |
| CCOC(=O)[C@]12CCCN(Cc3nccs3)C[C@H]1CN(CCN(C)C)C2 | -2.1 | 13 | 1.26 | -3.57 | -0.493 | 7.1 | 16.2 | 8.87 | 2.12 | 8.97 | -10.9 |
| Cc1cc(CN2CCCC2c2c(C)nn(C)c2Cl)no1 (configuration not stated) | -2.25 | 21.1 | -2.49 | -2.11 | 3.46 | 3.24 | 13.4 | 3.96 | 10.3 | 28.4 | -10.3 |
| CCc1nnsc1C(=O)NCCn1nc2ccccn2c1=O | -5.54 | 18.9 | -7.77 | 20.2 | 5.66 | 4.25 | 8.8 | -0.849 | 6.93 | 18.3 | -9.16 |
| Cn1cc(Br)c(=O)c(NS(=O)(=O)c2cc(F)ccc2Cl)c1 | -3.11 | 2.7 | -8.02 | 5.84 | 9.07 | -2.38 | 13.3 | 6.19 | 0.529 | -2.44 | -0.642 |
| CC(=O)NCCc1ccc(C(=O)N2CCCC2c2cnn(C)c2)cc1 (configuration not stated) | -1.4 | 21.1 | -6.64 | -8.62 | 2.89 | -3.6 | 11.9 | 1.72 | 4.43 | 16.1 | -8.59 |
| Cc1ccc(CN2CCC3(CC(C(=O)NCC4CC4)=NO3)C2)cc1C (configuration not stated) | -4.16 | 2.67 | 7.69 | -4.65 | -4.05 | -64 | 0.684 | 2 | 0 | 7.5 | -7.33 |
| CN(c1ccc(C(=O)NCCCN2CCOCC2)c(Cl)c1)S(C)(=O)=O | -5.85 | 5.2 | -0.453 | 13.2 | 4.23 | -13.8 | 7.16 | -1.2 | 5.38 | 11.1 | -6.36 |
| CC(=O)N1CCC(Cc2cnc(-c3c(C)nn(C)c3C)cn2)C1 (configuration not stated) | -3.33 | 0 | 8.59 | 5.11 | 5.71 | -8.62 | 2.2 | -21.9 | 4.25 | 6.41 | -1.12 |
